# According to PubChem BioAssay (EPA / NIEHS):
# Calls of active or inactive are those of the source. Rule for the calls: active = hit-call score of the fitted dose curve at least 0.9, where 1 is the maximum; inactive = score below 0.9.
# Assay: BSK_3C_Vis: BioMAP Diversity Plus: 3C Assay for Morphology Visualization (AID 2283025);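 note: fitted both ways so gain or loss versus DMSO counts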
# Conditions: primary human endothelial cells (HUVEC)
# Protocol: BSK_3C is a cell-based, multiplexed-readout assay that uses umbilical vein endothelium, a human vascular primary cell, with measurements taken at 24 hours after chemical dosing in a 96-well plate.BSK_3C_Vis is an assay component measured in the BSK_3C assay. It measures NA related to cell morphology using light microscopy technology.Data from the assay component BSK_3C_Vis was analyzed into 1 assay endpoint. This assay endpoint, BSK_3C_Vis, was analyzed with bidirectional fitting relative to DMSO as the negative control and baseline of activity. Using a type of morphology reporter, gain or loss-of-signal activity can be used to understand changes in the background control. Furthermore, this assay endpoint can be referred to as a secondary readout, because this assay has produced multiple assay endpoints where this one serves a background control function. To generalize the intended target to other relatable targets, this assay endpoint is annotated to the cell morphology intended target family, where the subfamily is cell conformation.
# The levels of cell surface (or secreted, indicated by the prefix "s") biomarker endpoints were measured by ELISA. Overt cytotoxicity to cells in confluent adherent cultures (all systems other than the BT system) was assessed by measuring total protein levels using sulforhodamine B (SRB) staining in parallel cultures at the time of biomarker measurements, indicated as SRB endpoints. For proliferation assays for adherent cell types, individual cell types are cultured at sub-confluence and relative cell numbers quantified by SRB staining at time points optimized for each system (48 h: 3C and CASM3C systems; 72 h: BT and HDF3CGF systems; 96 h: SAg system). SRB was performed by staining cells with 0.1% SRB after fixation with 10% TCA and reading wells at 560 nm.Viability and proliferation of PBMC (T cells) was quantified by Alamar Blue reduction for the SAg and BT systems. For PBMC viability (referred to as PBMC Cytotoxicity within the assay endpoint names), cells were plated (75,000/well in a 96-well plate) and then chemical samples added for 1 h before addition of activators, SEB and TSST-1 (20 ng/mL final concentration each). Cells were incubated for 90 h. Then, Alamar Blue (20 uL/well) (Invitrogen, Cat DAL1100) was added for 6 h, and the plates were read with a fluorescence microplate reader at 546/580 nm (excitation/emission). For PBMC proliferation, cells were plated and activated as above but incubated for only 16 h prior to addition of Alamar Blue. Plates were read after 6 h.
Compound,outcome,AC50
CCCCCCCCC(=O)NCc1ccc(O)c(OC)c1,inactive,–
COP(=S)(OC)Oc1cc(Cl)c(Cl)cc1Cl,inactive,–
CC(C)(C)c1cc(O)ccc1O,–,39 µM (active)
BrCCBr,inactive,–
Oc1cccc2cccnc12,inactive,–
O=[N+]([O-])c1ccc2c3c(cccc13)CC2,–,8.8 µM (active)
CCOC(=O)/C=C(C)/C=C/C[C@@H](C)CCCC(C)C,inactive,–
CC1(C)Cc2cccc(O)c2O1,inactive,–
O=C(Nc1ccc2[nH]ccc2c1)c1cc2cc(F)ccc2n1Cc1cccc(F)c1,–,12.8 µM (active)
O=S(=O)(c1ccc(Cl)cc1)c1ccc(Cl)cc1,inactive,–
C[C@]12CCC(=O)C[C@@H]1CC[C@@H]1[C@@H]2CC[C@]2(C)[C@@H](O)CC[C@@H]12,inactive,–
CCNc1nc(NC(C)(C)C)nc(SC)n1,inactive,–
C[C@@H]1C[C@@H]([C@H](O)CC2CC(=O)NC(=O)C2)C(=O)[C@@H](C)C1,–,9.24 µM (active)
CC(C)(OO)c1ccccc1,inactive,–
C(=NC1CCCCC1)=NC1CCCCC1,–,37.3 µM (active)
COC[C@H](C)N(C(=O)CCl)c1c(C)csc1C,inactive,–
ClCC(Cl)CCl,inactive,–
CC(C)CCCCCCOC(=O)c1ccccc1C(=O)OCCCCCCC(C)C,inactive,–
CCCCC(CC)CO[N+](=O)[O-] (stereo not given),–,37.4 µM (active)
ClC(Cl)=C(Cl)C(Cl)=C(Cl)Cl,–,37.5 µM (active)

Compound,outcome,AC50
CC12CC1(C)C(=O)N(c1cc(Cl)cc(Cl)c1)C2=O (stereo not given),inactive,–
COP(=S)(OC)Oc1ccc(Sc2ccc(OP(=S)(OC)OC)cc2)cc1,–,13.6 µM (active)
O=C1C2(Cl)C3(Cl)C4(Cl)C(Cl)(Cl)C5(Cl)C3(Cl)C1(Cl)C5(Cl)C24Cl (stereo not given),–,5.21 µM (active)
O=c1[nH]c(=O)[nH]c(=O)[nH]1,inactive,–
CC(C)(c1ccccc1)c1ccc(O)c(C(C)(C)c2ccccc2)c1,–,5.31 µM (active)
COc1cc(-c2ccc(N)c(OC)c2)ccc1N,inactive,–
O=C(OC1CCCCC1)c1ccccc1C(=O)OC1CCCCC1,–,5.63 µM (active)
ClC1(Cl)C2(Cl)C3(Cl)C4(Cl)C(Cl)(Cl)C5(Cl)C3(Cl)C1(Cl)C5(Cl)C24Cl (stereo not given),inactive,–
C=CC(=O)OCCCCCC(C)C,inactive,–
Nc1ccc(-c2ccc(N)c(Cl)c2)cc1Cl,–,13.7 µM (active)
COP(=S)(OC)Oc1ccc(S(=O)(=O)N(C)C)cc1,inactive,–
Oc1c(I)cc(I)cc1I,–,13 µM (active)
CC(=O)C(Cl)C(=O)N(C)C (stereo not given),–,37.5 µM (active)
Cc1ccccc1N,inactive,–
O=C(O)C(F)(F)C(F)(F)C(F)(F)C(F)(F)C(F)(F)C(F)(F)F,inactive,–
CCC(=O)C(CC(C)N(C)C)(c1ccccc1)c1ccccc1 (stereo not given),inactive,–
O=C(O)C(Cl)(Cl)Cl,inactive,–
C=C(C)C(=O)[O][Sn]([CH2]CCC)([CH2]CCC)[CH2]CCC,–,0.468 µM (active)
CCOP(=S)(OCC)SCSP(=S)(OCC)OCC,inactive,–
CCOP(=S)(OCC)SCCS(=O)(=O)CC,inactive,–
